In the supplement of paper PMC11732987, “Enantioselective OTUD7B fragment discovery through chemoproteomics screening and high-throughput optimisation” (Communications Chemistry, 2025):

Experiments:
Experiment in all cases: log2 ratio of Biotin-Ahx-Ub-VS probe labelling (fragment/DMSO); higher = less target engagement (more negative = stronger competition), active = hit call of the paper (q ≤ 0.05, log2 ratio ≤ -1)
Settings in all cases: compound concentration: 200 uM; treatment time: 3 h
USP34 = USP34 (UniProt Q70CQ2)
In short: (§1)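 Labelled DUBs were enriched with NeutrAvidin, digested with LysC and trypsin, and run by diaPASEF LC-MS/MS. The labelling used Biotin-Ahx-Ub-VS at 0.5 µM final for 1 h on HEK293T lysate (495 µg per sample) previously treated in triplicate with fragment at 200 µM or vehicle for 3 h. Values are average log2 fragment/vehicle ratios by unpaired t-test on global-median-normalised Spectronaut quantities of proteins with ≥2 unique peptides.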

USP36 = molecular target: T1, USP36 (UniProt Q9P275)
T1 sequence (whole entry): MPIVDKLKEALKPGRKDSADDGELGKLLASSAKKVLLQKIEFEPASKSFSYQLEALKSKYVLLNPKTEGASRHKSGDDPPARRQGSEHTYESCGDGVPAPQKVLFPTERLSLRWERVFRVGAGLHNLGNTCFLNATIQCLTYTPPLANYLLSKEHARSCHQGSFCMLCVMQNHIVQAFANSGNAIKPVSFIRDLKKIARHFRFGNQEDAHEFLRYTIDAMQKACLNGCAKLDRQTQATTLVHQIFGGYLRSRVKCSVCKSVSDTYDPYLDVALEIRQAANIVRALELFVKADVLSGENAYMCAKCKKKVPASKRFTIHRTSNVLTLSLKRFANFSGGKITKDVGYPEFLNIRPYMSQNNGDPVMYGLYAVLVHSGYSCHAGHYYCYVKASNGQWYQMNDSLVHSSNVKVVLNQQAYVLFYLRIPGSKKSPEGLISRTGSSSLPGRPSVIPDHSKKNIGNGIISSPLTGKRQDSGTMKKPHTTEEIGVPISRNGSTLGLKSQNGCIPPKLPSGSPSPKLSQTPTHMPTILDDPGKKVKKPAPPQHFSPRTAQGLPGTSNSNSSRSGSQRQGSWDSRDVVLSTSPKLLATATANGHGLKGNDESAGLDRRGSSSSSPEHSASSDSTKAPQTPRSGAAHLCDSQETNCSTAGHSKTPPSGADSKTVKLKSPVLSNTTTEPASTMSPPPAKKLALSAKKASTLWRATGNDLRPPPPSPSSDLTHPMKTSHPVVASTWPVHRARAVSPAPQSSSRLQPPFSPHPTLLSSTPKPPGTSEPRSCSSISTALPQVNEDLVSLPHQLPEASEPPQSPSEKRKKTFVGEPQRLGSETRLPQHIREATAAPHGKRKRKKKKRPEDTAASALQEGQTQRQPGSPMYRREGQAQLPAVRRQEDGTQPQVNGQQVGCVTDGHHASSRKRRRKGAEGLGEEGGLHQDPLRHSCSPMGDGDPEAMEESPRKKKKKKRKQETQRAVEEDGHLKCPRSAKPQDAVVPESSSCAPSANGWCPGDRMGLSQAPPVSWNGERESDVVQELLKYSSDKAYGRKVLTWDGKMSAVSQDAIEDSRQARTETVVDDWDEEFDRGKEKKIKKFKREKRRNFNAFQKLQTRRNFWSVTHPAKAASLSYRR
In short: as §1

USP38 = molecular target: T2, USP38 (UniProt Q8NB14)
T2 sequence (whole entry): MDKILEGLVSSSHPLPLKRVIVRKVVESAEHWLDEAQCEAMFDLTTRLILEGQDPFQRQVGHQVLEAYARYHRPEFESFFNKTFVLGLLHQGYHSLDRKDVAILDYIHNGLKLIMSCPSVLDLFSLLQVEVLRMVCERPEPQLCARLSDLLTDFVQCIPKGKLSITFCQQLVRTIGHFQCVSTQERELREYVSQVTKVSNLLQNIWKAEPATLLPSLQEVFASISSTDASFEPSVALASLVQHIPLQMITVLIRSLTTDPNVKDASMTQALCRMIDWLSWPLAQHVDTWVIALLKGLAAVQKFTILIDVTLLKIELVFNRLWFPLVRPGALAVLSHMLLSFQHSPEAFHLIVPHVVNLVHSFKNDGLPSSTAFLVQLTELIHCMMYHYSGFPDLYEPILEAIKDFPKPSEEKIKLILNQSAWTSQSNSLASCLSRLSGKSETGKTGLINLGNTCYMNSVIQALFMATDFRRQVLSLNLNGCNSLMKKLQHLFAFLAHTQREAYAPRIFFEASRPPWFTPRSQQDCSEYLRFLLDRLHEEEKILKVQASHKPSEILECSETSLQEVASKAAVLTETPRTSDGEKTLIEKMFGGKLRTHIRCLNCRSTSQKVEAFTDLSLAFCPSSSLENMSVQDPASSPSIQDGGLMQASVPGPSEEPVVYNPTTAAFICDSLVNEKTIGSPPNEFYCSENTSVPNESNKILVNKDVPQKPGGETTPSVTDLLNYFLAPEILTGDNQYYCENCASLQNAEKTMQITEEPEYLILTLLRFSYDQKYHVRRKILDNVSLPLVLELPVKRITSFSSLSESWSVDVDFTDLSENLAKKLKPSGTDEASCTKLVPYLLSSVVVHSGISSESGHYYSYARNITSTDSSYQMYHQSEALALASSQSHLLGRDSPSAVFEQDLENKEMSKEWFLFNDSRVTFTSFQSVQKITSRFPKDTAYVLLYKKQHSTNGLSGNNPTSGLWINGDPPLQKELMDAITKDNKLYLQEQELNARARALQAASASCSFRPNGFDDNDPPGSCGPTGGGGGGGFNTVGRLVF
In short: as §1

USP39 = molecular target: T3, USP39 (UniProt Q53GS9)
T3 sequence (whole entry): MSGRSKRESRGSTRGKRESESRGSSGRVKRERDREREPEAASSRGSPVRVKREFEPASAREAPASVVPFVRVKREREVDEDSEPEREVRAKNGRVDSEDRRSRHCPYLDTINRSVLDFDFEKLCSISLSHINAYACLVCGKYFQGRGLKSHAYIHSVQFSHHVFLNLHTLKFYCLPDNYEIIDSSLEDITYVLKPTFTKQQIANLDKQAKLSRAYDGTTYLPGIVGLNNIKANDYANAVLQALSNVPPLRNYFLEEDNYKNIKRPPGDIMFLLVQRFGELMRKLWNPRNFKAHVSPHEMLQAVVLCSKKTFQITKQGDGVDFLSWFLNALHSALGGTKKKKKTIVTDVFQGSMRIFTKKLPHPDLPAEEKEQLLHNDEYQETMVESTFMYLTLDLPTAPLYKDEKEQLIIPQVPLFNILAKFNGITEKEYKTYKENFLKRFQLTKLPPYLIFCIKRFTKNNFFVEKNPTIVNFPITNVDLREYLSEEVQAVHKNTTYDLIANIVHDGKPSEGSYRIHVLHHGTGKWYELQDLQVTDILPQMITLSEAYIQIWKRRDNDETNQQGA
In short: as §1

USP4 = molecular target: T4, USP4 (UniProt Q13107)
T4 sequence (whole entry): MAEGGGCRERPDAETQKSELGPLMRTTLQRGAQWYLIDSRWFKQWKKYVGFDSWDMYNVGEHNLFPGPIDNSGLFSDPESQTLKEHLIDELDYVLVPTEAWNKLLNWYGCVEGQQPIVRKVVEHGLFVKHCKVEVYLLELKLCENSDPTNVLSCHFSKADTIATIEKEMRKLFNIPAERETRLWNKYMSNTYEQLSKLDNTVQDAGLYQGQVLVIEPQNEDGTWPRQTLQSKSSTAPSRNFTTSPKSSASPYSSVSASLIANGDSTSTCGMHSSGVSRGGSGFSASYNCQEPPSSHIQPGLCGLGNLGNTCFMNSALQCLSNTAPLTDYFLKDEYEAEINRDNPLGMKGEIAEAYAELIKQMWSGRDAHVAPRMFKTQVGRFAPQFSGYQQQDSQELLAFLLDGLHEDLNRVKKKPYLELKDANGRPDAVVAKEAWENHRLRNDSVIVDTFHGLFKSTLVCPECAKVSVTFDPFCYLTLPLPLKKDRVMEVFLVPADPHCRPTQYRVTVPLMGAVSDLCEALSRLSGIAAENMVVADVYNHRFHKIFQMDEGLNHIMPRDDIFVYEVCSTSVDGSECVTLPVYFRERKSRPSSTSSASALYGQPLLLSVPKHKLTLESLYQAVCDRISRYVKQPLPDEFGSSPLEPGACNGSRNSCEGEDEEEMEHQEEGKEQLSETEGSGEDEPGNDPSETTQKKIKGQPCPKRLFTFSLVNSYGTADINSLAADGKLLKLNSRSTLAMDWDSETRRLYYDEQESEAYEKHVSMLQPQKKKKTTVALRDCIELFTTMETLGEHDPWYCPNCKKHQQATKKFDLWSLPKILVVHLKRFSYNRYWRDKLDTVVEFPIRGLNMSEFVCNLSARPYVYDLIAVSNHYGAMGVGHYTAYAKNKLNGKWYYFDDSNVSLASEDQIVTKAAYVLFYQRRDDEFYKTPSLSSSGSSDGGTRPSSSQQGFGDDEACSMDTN
In short: as §1

Measured: log2 ratio of Biotin-Ahx-Ub-VS probe labelling

USP34, sequence (Q70CQ2 whole entry, the tested form may be a part): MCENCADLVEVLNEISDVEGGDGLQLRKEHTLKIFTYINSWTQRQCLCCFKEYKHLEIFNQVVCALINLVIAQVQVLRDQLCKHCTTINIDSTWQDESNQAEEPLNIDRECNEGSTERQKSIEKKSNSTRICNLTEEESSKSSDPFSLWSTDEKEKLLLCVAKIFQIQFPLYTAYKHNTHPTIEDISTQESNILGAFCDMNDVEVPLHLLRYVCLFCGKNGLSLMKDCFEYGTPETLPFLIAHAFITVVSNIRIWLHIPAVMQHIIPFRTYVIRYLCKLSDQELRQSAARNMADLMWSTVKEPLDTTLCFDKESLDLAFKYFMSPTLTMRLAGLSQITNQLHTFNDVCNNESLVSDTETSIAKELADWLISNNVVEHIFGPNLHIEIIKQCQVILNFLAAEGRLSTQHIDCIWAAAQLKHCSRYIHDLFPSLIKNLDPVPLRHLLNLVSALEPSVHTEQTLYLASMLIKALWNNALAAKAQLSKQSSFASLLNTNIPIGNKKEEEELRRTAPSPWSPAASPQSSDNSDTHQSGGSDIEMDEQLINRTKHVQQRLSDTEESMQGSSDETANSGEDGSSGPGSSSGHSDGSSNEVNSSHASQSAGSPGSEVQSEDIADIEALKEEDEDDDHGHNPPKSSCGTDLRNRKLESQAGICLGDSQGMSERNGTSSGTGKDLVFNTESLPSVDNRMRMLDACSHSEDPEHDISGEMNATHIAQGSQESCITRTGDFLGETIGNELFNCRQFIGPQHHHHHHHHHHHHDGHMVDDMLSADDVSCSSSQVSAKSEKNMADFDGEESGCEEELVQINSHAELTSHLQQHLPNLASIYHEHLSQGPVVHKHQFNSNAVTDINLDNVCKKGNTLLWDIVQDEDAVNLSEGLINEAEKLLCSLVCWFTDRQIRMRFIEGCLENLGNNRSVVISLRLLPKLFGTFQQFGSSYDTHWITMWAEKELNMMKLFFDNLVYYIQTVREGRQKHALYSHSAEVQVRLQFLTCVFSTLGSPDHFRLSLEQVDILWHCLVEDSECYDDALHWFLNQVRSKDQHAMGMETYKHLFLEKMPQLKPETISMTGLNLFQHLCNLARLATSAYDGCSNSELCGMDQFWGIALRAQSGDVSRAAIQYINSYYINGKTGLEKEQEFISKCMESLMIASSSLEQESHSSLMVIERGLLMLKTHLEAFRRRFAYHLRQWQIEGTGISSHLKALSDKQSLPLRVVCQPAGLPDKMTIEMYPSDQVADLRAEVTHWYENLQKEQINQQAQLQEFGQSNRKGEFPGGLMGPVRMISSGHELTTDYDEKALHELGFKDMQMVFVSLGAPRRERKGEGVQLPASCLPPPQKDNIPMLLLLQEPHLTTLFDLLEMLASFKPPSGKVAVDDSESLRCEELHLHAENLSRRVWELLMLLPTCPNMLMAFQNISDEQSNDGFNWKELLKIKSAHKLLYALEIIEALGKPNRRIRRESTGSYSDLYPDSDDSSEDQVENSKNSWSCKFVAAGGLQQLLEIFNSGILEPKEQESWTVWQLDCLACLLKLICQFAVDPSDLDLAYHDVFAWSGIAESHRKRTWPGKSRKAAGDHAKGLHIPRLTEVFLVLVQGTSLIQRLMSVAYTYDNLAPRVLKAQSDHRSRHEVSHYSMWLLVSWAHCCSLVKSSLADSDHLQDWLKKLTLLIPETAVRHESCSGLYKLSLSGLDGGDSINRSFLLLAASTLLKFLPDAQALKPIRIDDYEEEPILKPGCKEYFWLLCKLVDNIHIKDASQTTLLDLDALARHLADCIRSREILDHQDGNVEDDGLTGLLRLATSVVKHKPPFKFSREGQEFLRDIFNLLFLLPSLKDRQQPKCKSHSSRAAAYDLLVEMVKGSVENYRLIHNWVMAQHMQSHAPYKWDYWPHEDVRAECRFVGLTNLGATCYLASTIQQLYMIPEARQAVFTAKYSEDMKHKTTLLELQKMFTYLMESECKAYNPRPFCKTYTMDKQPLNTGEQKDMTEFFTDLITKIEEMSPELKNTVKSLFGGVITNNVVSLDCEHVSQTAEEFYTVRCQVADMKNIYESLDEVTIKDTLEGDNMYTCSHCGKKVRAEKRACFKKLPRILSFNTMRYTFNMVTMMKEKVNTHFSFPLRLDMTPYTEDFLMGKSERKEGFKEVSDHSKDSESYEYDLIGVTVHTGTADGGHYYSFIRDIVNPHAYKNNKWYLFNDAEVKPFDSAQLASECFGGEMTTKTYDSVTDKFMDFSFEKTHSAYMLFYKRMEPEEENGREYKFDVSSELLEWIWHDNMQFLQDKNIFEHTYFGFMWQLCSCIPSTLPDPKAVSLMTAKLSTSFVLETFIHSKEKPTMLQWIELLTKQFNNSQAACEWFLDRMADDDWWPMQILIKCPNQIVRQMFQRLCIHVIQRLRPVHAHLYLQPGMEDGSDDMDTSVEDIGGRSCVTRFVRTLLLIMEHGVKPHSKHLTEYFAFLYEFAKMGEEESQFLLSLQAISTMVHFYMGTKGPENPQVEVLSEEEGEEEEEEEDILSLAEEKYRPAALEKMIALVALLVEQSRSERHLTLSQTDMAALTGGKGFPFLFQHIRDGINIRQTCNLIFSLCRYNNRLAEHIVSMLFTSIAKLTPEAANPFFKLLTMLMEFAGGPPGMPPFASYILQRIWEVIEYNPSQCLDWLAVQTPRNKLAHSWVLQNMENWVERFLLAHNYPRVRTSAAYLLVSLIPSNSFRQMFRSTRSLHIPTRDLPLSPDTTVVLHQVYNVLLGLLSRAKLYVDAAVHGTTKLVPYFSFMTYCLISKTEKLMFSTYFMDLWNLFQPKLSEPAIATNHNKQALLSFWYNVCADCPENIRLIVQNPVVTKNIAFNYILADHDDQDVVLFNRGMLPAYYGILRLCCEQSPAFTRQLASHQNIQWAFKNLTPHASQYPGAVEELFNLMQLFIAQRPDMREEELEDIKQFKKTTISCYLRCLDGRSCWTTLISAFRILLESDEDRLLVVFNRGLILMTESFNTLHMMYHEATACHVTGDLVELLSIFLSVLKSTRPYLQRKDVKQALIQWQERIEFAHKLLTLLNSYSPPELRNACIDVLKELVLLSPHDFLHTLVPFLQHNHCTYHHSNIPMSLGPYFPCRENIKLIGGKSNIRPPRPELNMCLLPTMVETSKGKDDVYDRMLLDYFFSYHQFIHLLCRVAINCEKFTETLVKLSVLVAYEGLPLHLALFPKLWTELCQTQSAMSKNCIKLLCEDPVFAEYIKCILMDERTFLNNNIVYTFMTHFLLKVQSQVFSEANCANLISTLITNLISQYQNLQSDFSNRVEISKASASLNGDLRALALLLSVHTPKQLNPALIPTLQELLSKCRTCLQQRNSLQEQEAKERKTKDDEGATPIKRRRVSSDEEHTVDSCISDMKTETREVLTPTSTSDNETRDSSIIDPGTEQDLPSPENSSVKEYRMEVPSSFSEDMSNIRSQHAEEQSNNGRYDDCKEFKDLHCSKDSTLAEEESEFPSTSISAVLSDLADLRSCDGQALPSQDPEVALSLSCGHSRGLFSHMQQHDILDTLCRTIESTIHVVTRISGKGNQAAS

Cc1cccn2cc(CCNC(=O)CCl)nc12.Cl
inactive: USP34 -0.083 | USP36 -0.0485 | USP38 -0.247 | USP39 -0.319 | USP4 -0.12
